# Measurements published in the supplement of paper PMC6555819.
# Columns and labels:
# Assay in all cases: PBM binding z-score (relative to random genomic background probes); higher = stronger binding; sequences stand for … in GC…GCGATTGACAGCGTAGAATGAAGG
# [1] = test system: PPARg:RXRa DBDmut IVT, anti-RXR (DBD mutation: RXRa K156A/R161A, NR concentration 270 nM, RXRa partner concentration 90 nM)
# Summary of the method: (§1)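 Custom Agilent 4×180K protein-binding microarrays carried double-stranded probes. Their 34-nt variable regions held direct-repeat seeds, single-nucleotide variants, half-site ablations and random human genomic background sequences. Arrays were incubated 1 h with ligand-free nuclear receptor dimers in PBS pH 7.4, 2% milk, 0.02% Triton X-100, 1 mM DTT, 0.2 mg/mL BSA and 0.4 mg/ml salmon testes DNA. Antibodies against each partner (one per run) detected binding, and scanned fluorescence was regression-normalized. Binding z-scores use random background probes as reference.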
# [2] = test system: PPARg:RXRa IVT, anti-PPARg (NR concentration 270 nM, RXRa partner concentration 90 nM)
# Summary of the method: as §1
# [3] = test system: PPARg DBDmut:RXRa IVT, anti-PPARg (DBD mutation: PPARg1 K132A/R137A, NR concentration 270 nM, RXRa partner concentration 90 nM)
# Summary of the method: as §1
# [4] = test system: PPARg DBDmut IVT, anti-PPARg (DBD mutation: PPARg1 K132A/R137A, NR concentration 270 nM)
# Summary of the method: as §1
# [5] = test system: PPARg homodimer (NR concentration 180 nM)
# Summary of the method: as §1
# [6] = test system: PXR:RXRa (NR concentration 270 nM, RXRa partner concentration 90 nM)
# Summary of the method: as §1
# [7] = test system: PXR homodimer (NR concentration 270 nM)
# Summary of the method: as §1
# [8] = test system: RARa:RXR (NR concentration 270 nM, RXRa partner concentration 90 nM)
# Summary of the method: as §1
# [9] = test system: RARa homodimer (NR concentration 270 nM)
# Summary of the method: as §1
# [10] = test system: RARb:RXRa (NR concentration 270 nM, RXRa partner concentration 90 nM)
# Summary of the method: as §1
sequence,measurement,setting,value
GCTTACGGGTCAAAGGTTTTAGCATGAATAGAAT,PBM binding z-score,[1],4.96
same,PBM binding z-score,[2],5.14
same,PBM binding z-score,[3],1.91
same,PBM binding z-score,[4],1.07
same,PBM binding z-score,[5],3.2
same,PBM binding z-score,[6],4.06
same,PBM binding z-score,[7],0.129
same,PBM binding z-score,[8],5.58
same,PBM binding z-score,[9],0.298
same,PBM binding z-score,[10],3.98
ATCTCTAGTTAACCAAGTTCAGTGAATGCCGAAC,PBM binding z-score,[1],-0.131
same,PBM binding z-score,[2],0.461
same,PBM binding z-score,[3],0.59
same,PBM binding z-score,[4],1.22
same,PBM binding z-score,[5],1
same,PBM binding z-score,[6],2.1
same,PBM binding z-score,[7],3
same,PBM binding z-score,[8],0.723
same,PBM binding z-score,[9],1.21
same,PBM binding z-score,[10],0.932
CCTACTGGGCCATTCTGAGGTCATTGATCATATG,PBM binding z-score,[1],4.08
same,PBM binding z-score,[2],4.24
same,PBM binding z-score,[3],0.979
same,PBM binding z-score,[4],-0.299
same,PBM binding z-score,[5],1.5
same,PBM binding z-score,[6],4.42
same,PBM binding z-score,[7],3.46
same,PBM binding z-score,[8],3.85
same,PBM binding z-score,[9],-0.372
same,PBM binding z-score,[10],2.57
TCATATCGGTAAACAGGTGAAAGTCCGTAAGTTA,PBM binding z-score,[1],2.55
same,PBM binding z-score,[2],2.3
same,PBM binding z-score,[3],0.278
same,PBM binding z-score,[4],0.853
same,PBM binding z-score,[5],0.999
same,PBM binding z-score,[6],0.657
same,PBM binding z-score,[7],0.286
same,PBM binding z-score,[8],0.933
same,PBM binding z-score,[9],1.19
same,PBM binding z-score,[10],0.764
CGAACTAGGTCACGGACAGTGAATCTCCGCACGC,PBM binding z-score,[1],8.66
same,PBM binding z-score,[2],9.1
same,PBM binding z-score,[3],8.25
same,PBM binding z-score,[4],6.07
same,PBM binding z-score,[5],4.94
same,PBM binding z-score,[6],2.4
same,PBM binding z-score,[7],-0.165
same,PBM binding z-score,[8],3.61
same,PBM binding z-score,[9],1.22
same,PBM binding z-score,[10],4.35
CGTCCAAGGTCATAGGATGTCAGTGAAGACAGAT,PBM binding z-score,[1],3.22
same,PBM binding z-score,[2],3.9
same,PBM binding z-score,[3],1.13
same,PBM binding z-score,[4],0.513
same,PBM binding z-score,[5],2.45
same,PBM binding z-score,[6],4.69
same,PBM binding z-score,[7],1.15
same,PBM binding z-score,[8],4.58
same,PBM binding z-score,[9],0.89
same,PBM binding z-score,[10],5.08
CGAACTAGGTCATTGACATGACAGTGAATAGTAA,PBM binding z-score,[1],8.34
same,PBM binding z-score,[2],8.44
same,PBM binding z-score,[3],3.7
same,PBM binding z-score,[4],2.52
same,PBM binding z-score,[5],1.93
same,PBM binding z-score,[6],1.45
same,PBM binding z-score,[7],-0.208
same,PBM binding z-score,[8],2.28
same,PBM binding z-score,[9],0.896
same,PBM binding z-score,[10],3.62
GCTCGGAGGCCAAGGTCAGAGCTTTGTCCGTAGA,PBM binding z-score,[1],0.637
same,PBM binding z-score,[2],0.382
same,PBM binding z-score,[3],-1.23
same,PBM binding z-score,[4],-1.94
same,PBM binding z-score,[5],1.18
same,PBM binding z-score,[6],1.64
same,PBM binding z-score,[7],-0.446
same,PBM binding z-score,[8],1.82
same,PBM binding z-score,[9],-1.6
same,PBM binding z-score,[10],3.45
CCTCGTAGGACAGAAGGTCAGAGCTGTCCGCTTT,PBM binding z-score,[1],0.395
same,PBM binding z-score,[2],0.358
same,PBM binding z-score,[3],-0.69
same,PBM binding z-score,[4],-1.03
same,PBM binding z-score,[5],1.25
same,PBM binding z-score,[6],1.47
same,PBM binding z-score,[7],-0.0848
same,PBM binding z-score,[8],2.1
same,PBM binding z-score,[9],-0.0313
same,PBM binding z-score,[10],3.02
TCTGCTAGGCCAACGATGGTCAGCTAATCTGCTA,PBM binding z-score,[1],1.09
same,PBM binding z-score,[2],0.619
same,PBM binding z-score,[3],-0.0832
same,PBM binding z-score,[4],-1.02
same,PBM binding z-score,[5],-1.45
same,PBM binding z-score,[6],-0.538
same,PBM binding z-score,[7],-1.31
same,PBM binding z-score,[8],-0.793
same,PBM binding z-score,[9],-1.04
same,PBM binding z-score,[10],0.786
AGAGCGAGGGCAATGAGTTGATAGCACGGGTGGC,PBM binding z-score,[1],0.771
same,PBM binding z-score,[2],0.253
same,PBM binding z-score,[3],0.00949
same,PBM binding z-score,[4],-1.18
same,PBM binding z-score,[5],-0.656
same,PBM binding z-score,[6],1.38
same,PBM binding z-score,[7],4.01
same,PBM binding z-score,[8],0.0108
same,PBM binding z-score,[9],-1
same,PBM binding z-score,[10],2.13
CAAACTAGGTCACCGGAGGGTCAAAGTCCGCATG,PBM binding z-score,[1],8.31
same,PBM binding z-score,[2],8.77
same,PBM binding z-score,[3],2.75
same,PBM binding z-score,[4],0.546
same,PBM binding z-score,[5],4.78
same,PBM binding z-score,[6],5.16
same,PBM binding z-score,[7],0.605
same,PBM binding z-score,[8],6.42
same,PBM binding z-score,[9],1.73
same,PBM binding z-score,[10],4.89
ACTAGCAGCCCAAGTTTGGGTCACTCAAACAAAG,PBM binding z-score,[1],-0.54
same,PBM binding z-score,[2],0.157
same,PBM binding z-score,[3],-0.825
same,PBM binding z-score,[4],-0.894
same,PBM binding z-score,[5],0.227
same,PBM binding z-score,[6],0.606
same,PBM binding z-score,[7],-0.424
same,PBM binding z-score,[8],1.19
same,PBM binding z-score,[9],-0.533
same,PBM binding z-score,[10],0.813
CCGACTGGGGCAAAGGTTACCCTACTCAGTACGA,PBM binding z-score,[1],4.37
same,PBM binding z-score,[2],5.45
same,PBM binding z-score,[3],-0.494
same,PBM binding z-score,[4],-0.866
same,PBM binding z-score,[5],0.732
same,PBM binding z-score,[6],1.9
same,PBM binding z-score,[7],-0.0869
same,PBM binding z-score,[8],3.02
same,PBM binding z-score,[9],-0.235
same,PBM binding z-score,[10],2.1
TATACAGGGTAAAAGGCCAGAGTACGAATGTCGA,PBM binding z-score,[1],1.68
same,PBM binding z-score,[2],2.88
same,PBM binding z-score,[3],1.57
same,PBM binding z-score,[4],1.04
same,PBM binding z-score,[5],1.27
same,PBM binding z-score,[6],0.286
same,PBM binding z-score,[7],0.409
same,PBM binding z-score,[8],0.32
same,PBM binding z-score,[9],0.622
same,PBM binding z-score,[10],1.85
CCCACTGGGCCATCAGGTCATTGATATCAACGTT,PBM binding z-score,[1],3.84
same,PBM binding z-score,[2],5.07
same,PBM binding z-score,[3],0.243
same,PBM binding z-score,[4],0.0844
same,PBM binding z-score,[5],2.19
same,PBM binding z-score,[6],1.57
same,PBM binding z-score,[7],0.893
same,PBM binding z-score,[8],1.95
same,PBM binding z-score,[9],0.424
same,PBM binding z-score,[10],2.04
TCTAGTTGGTCAAAGGGCACACACTCGAAATGCG,PBM binding z-score,[1],2.22
same,PBM binding z-score,[2],3.89
same,PBM binding z-score,[3],0.5
same,PBM binding z-score,[4],0.679
same,PBM binding z-score,[5],1.73
same,PBM binding z-score,[6],1.7
same,PBM binding z-score,[7],0.178
same,PBM binding z-score,[8],2.72
same,PBM binding z-score,[9],0.588
same,PBM binding z-score,[10],2.6
CGTCCAAGGTCAGCAGTTCAGTGAAAGCGACGTG,PBM binding z-score,[1],2.51
same,PBM binding z-score,[2],2.84
same,PBM binding z-score,[3],0.0799
same,PBM binding z-score,[4],0.847
same,PBM binding z-score,[5],1.67
same,PBM binding z-score,[6],3.52
same,PBM binding z-score,[7],1.29
same,PBM binding z-score,[8],3.96
same,PBM binding z-score,[9],0.38
same,PBM binding z-score,[10],5.29
AGAACGAGGGCAATGAGCTGATAGCACGGGTGGC,PBM binding z-score,[1],3.25
same,PBM binding z-score,[2],2.14
same,PBM binding z-score,[3],0.548
same,PBM binding z-score,[4],-0.351
same,PBM binding z-score,[5],-0.0817
same,PBM binding z-score,[6],0.131
same,PBM binding z-score,[7],0.0255
same,PBM binding z-score,[8],0.176
same,PBM binding z-score,[9],-0.301
same,PBM binding z-score,[10],2
TCAATGAGGTTATAAGATCAGGGAACGTTGCAAA,PBM binding z-score,[1],2.23
same,PBM binding z-score,[2],0.886
same,PBM binding z-score,[3],-0.23
same,PBM binding z-score,[4],0.398
same,PBM binding z-score,[5],0.29
same,PBM binding z-score,[6],0.939
same,PBM binding z-score,[7],-0.134
same,PBM binding z-score,[8],1.47
same,PBM binding z-score,[9],0.789
same,PBM binding z-score,[10],1.31
ATTCAAAGTTCATCTAGGTAACGTAAGATATGCT,PBM binding z-score,[1],0.894
same,PBM binding z-score,[2],2.97
same,PBM binding z-score,[3],2.38
same,PBM binding z-score,[4],1.91
same,PBM binding z-score,[5],2.88
same,PBM binding z-score,[6],4.96
same,PBM binding z-score,[7],7.34
same,PBM binding z-score,[8],3.44
same,PBM binding z-score,[9],1.89
same,PBM binding z-score,[10],4.93
CCAGACAGGTGCAAGGTAACTCAGTCTGGTACGC,PBM binding z-score,[1],-0.395
same,PBM binding z-score,[2],-0.318
same,PBM binding z-score,[3],-0.426
same,PBM binding z-score,[4],-0.666
same,PBM binding z-score,[5],-0.0621
same,PBM binding z-score,[6],-0.444
same,PBM binding z-score,[7],-0.237
same,PBM binding z-score,[8],-0.146
same,PBM binding z-score,[9],-0.328
same,PBM binding z-score,[10],-0.0725
TCATATAGGTAAAAGGTAAAAGTCGGTGTGGTAA,PBM binding z-score,[1],5.05
same,PBM binding z-score,[2],4.32
same,PBM binding z-score,[3],0.348
same,PBM binding z-score,[4],1.01
same,PBM binding z-score,[5],1.81
same,PBM binding z-score,[6],1.39
same,PBM binding z-score,[7],0.507
same,PBM binding z-score,[8],1.78
same,PBM binding z-score,[9],2.04
same,PBM binding z-score,[10],0.854
GCGACTGGGGCATCAGCAGGTTACAATAACTTAA,PBM binding z-score,[1],3.24
same,PBM binding z-score,[2],3.27
same,PBM binding z-score,[3],-0.414
same,PBM binding z-score,[4],-0.53
same,PBM binding z-score,[5],0.365
same,PBM binding z-score,[6],0.0826
same,PBM binding z-score,[7],-0.126
same,PBM binding z-score,[8],0.651
same,PBM binding z-score,[9],-0.54
same,PBM binding z-score,[10],0.753
